From PubChem
NadD inh = NadD (S. aureus) enzyme inhibition | inhibition, % at 20 µM | purified NadD enzyme, colorimetric absorbance read-out | hit rate 0.78% among 360,000; in the data active = inhibition above about 26%
FAS-TE inh = blocks the thioesterase domain of human fatty acid synthase; P49327; recombinant FAS-TE, OMFH fluorogenic substrate, fluorescence endpoint; inhibition, % at 15 µM; hit rate 0.67% among 360,000; AID 602261;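 active = compounds whose normalised, plate-corrected inhibition of enzyme fluorescence in the single-dose primary screen is 50% or more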;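 also: 0% = DMSO with enzyme and 100% = substrate without enzyme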
SUMO Mot1 rescue = blocks SUMOylation pathway, rescuing yeast Mot1-301 growth. AID 2716. growth rescue, % at 18.8 µM. S. cerevisiae Mot1-301 growth rescue, ATP luminescence, 38.5C; percent above DMSO median, 100 means doubled. hit rate 1% among 320,000;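 active = every valid replicate shows activation above 250% relative to neutral control wells; inactive = the rest, any valid replicate at or below 250%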;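 also: OY570 slx delta 5 strain wells were the positive control but not used for scaling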
Calb FLC = C. albicans growth modulation with fluconazole | C. albicans CaCi-2 (fluconazole-resistant clinical isolate) + fluconazole, Alamar Blue growth, 48 h | growth inhibition, % (concentration not given with the values) | hit rate 0.57% among 300,000 | AID 1979;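 active = growth inhibition above about 58% in most replicates, limit read from the data, passing the limit was not always enough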;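 also: all wells also contain fluconazole at 8 µg/ml as a sub-toxic cotreatment; 0% = median of DMSO wells and 100% = median of geldanamycin control wells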
ATG4B inhibitor = inhibitors of human ATG4B cysteine protease; ATG4B cleavage of LC3-PLA2, NBD-HPC fluorescence, 1 h; inhibition, % at 8.33 µM; hit rate 0.51% among 340,000; in the data active = inhibition above about 40%
Target sequence (Q9Y4P1 whole entry, looked up): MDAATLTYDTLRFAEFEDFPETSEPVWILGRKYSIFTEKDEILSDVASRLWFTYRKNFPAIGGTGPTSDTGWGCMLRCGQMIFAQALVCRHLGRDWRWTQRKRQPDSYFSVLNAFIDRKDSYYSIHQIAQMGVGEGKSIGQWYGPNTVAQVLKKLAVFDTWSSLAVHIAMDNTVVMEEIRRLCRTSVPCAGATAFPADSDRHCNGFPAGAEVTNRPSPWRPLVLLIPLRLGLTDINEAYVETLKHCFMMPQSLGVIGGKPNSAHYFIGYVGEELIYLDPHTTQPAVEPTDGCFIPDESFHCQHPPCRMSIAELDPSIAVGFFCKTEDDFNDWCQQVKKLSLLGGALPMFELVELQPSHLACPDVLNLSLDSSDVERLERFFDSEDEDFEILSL
Mot1 SUMO dose = yeast SUMO pathway inhibition in dose response. growth activity, percent, % at 42 µM. AID 493004. S. cerevisiae Mot1-301 galactose growth, ATP luminescence, 24 h; -100 = growth of slx-deleted rescue strain. 2,300 tested, under 10 active. shares compounds with SUMO Mot1 rescue;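 active = Signal drops as the depositor expects, and the fitted half-maximal dose is no more than ten times the top valid tested dose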;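 also: more negative values mean stronger growth rescue toward the control strain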
The depositor's hits bear a star. This is a sample that favours compounds with a hit; in the whole collection about 3.1% have one here.

What do the screens show for `COc1ccc(NC(=O)c2cc(S(=O)(=O)Nc3ccc(OC)cc3)cs2)cc1`?
NadD inh: -9; FAS-TE inh: 10; SUMO Mot1 rescue: 527*; Calb FLC: 5; ATG4B inhibitor: -1; Mot1 SUMO dose: 0

How did O=C1c2ccccc2NC(c2ccccc2O)N1O (configuration not stated) do in these assays?
NadD inh: -2; FAS-TE inh: 1; SUMO Mot1 rescue: 384*; Calb FLC: -14; ATG4B inhibitor: -12; Mot1 SUMO dose: -1

How did O=c1[nH][nH]c(C(F)(F)F)c1C=NCc1cccs1 do in these assays?
NadD inh: 2; FAS-TE inh: -2; SUMO Mot1 rescue: active; Calb FLC: 1; ATG4B inhibitor: 5; Mot1 SUMO dose: 0

Results for c1ccc(CCNc2ncnc3sccc23)nc1 ?
NadD inh: 0; FAS-TE inh: -3; SUMO Mot1 rescue: 107; Calb FLC: 26; ATG4B inhibitor: -5

What do the screens show for `CN(C(=O)COC(=O)c1cc(-c2ccc(Cl)s2)nc2ccccc12)C1CCS(=O)(=O)C1` (configuration not stated)?
NadD inh: -2; FAS-TE inh: 20; SUMO Mot1 rescue: 511*; Calb FLC: -10; ATG4B inhibitor: 2; Mot1 SUMO dose: 1

Results for Cc1ccc(C(=O)NCCCN2CCOCC2)cc1 ?
NadD inh: -2; FAS-TE inh: -13; SUMO Mot1 rescue: 410*; Calb FLC: -5; ATG4B inhibitor: -7; Mot1 SUMO dose: 0

How did COc1cccc(CN2CCN(C(=O)c3cccc4ccccc34)CC2)c1OC do in these assays?
NadD inh: 3; FAS-TE inh: 1; SUMO Mot1 rescue: 735*; Calb FLC: 11; ATG4B inhibitor: -19; Mot1 SUMO dose: 0

How did CC(C)C[C@H]1CN(CCCC[C@H]2CNC(=O)C(=O)N2CC2CCCCC2)C(=O)C(=O)N1CCc1ccccc1 do in these assays?
NadD inh: 24; FAS-TE inh: -5

Results for COc1ccccc1OCC(=O)NCC1CCCN(Cc2cnn(C(C)C)c2)C1 (configuration not stated) ?
NadD inh: -7; FAS-TE inh: -2; SUMO Mot1 rescue: 2; Calb FLC: -13; ATG4B inhibitor: 0

How did O=C(CCCN1C(=O)/C(=C/c2ccccc2Cl)SC1=S)Nc1ccccn1 do in these assays?
NadD inh: -1; FAS-TE inh: 34; SUMO Mot1 rescue: 11; Calb FLC: 25; ATG4B inhibitor: 19

How did CN(C(=S)NC1=CCS(=O)(=O)C1)C1CCCCC1 do in these assays?
NadD inh: 0; FAS-TE inh: -8; SUMO Mot1 rescue: 581*; Calb FLC: 2; ATG4B inhibitor: -1; Mot1 SUMO dose: -1

What do the screens show for `CCCn1c(CN2CCN(C(=O)c3ccco3)CC2)nc2cc(S(=O)(=O)N(C)C)ccc21`?
NadD inh: 4; FAS-TE inh: -8; ATG4B inhibitor: -15

What do the screens show for `Cc1ccc(-c2cc(C(=O)O)c3cc(Br)ccc3n2)o1`?
NadD inh: 0; FAS-TE inh: -7; SUMO Mot1 rescue: 39; Calb FLC: -5; ATG4B inhibitor: 4

What do the screens show for `O=C(c1ccco1)N1CCN(C2CC(=O)N(c3ccc(F)c(Cl)c3)C2=O)CC1` (configuration not stated)?
NadD inh: -3; FAS-TE inh: -3; SUMO Mot1 rescue: 551*; Calb FLC: -10; ATG4B inhibitor: 1; Mot1 SUMO dose: -1

What do the screens show for `COc1ccc(CNc2nc(NCc3ccc(OC)cc3)n(S(C)(=O)=O)n2)cc1`?
NadD inh: -2; FAS-TE inh: -2; SUMO Mot1 rescue: 14; Calb FLC: -10; ATG4B inhibitor: -1

How did CC1C(=O)CC(c2ccccc2)N(C)C1c1ccccc1 (configuration not stated) do in these assays?
NadD inh: 1; FAS-TE inh: 19; SUMO Mot1 rescue: 537*; Calb FLC: -2; ATG4B inhibitor: 2; Mot1 SUMO dose: 0

Results for Cc1nnc(NC(=O)c2cccc(S(=O)(=O)N3CCCC3)c2)s1 ?
NadD inh: -6; FAS-TE inh: -5; SUMO Mot1 rescue: 576*; Calb FLC: -1; ATG4B inhibitor: -4; Mot1 SUMO dose: 1

How did O=C(Nc1ccc(F)c(Cl)c1)c1ccccc1NC(=O)C1CCCCC1C(=O)O (configuration not stated) do in these assays?
NadD inh: -9; FAS-TE inh: 0; ATG4B inhibitor: 5

How did OC[C@@H]1CN(CCc2ccccc2)C[C@H](n2cnc3c(NCc4ccc(F)cc4)ncnc32)O1 do in these assays?
NadD inh: 4; FAS-TE inh: -5

How did Cc1ccccc1-c1nc(CN2CCCC(C(=O)NCc3cccnc3)C2)c(C)o1 (configuration not stated) do in these assays?
NadD inh: 0; FAS-TE inh: -10; SUMO Mot1 rescue: active; Calb FLC: -16; ATG4B inhibitor: -11; Mot1 SUMO dose: 0

How did CC(C)[C@H](NC(=O)C1(c2ccccc2)CCN(C(=O)OC(C)(C)C)CC1)C(=O)O do in these assays?
NadD inh: 1; FAS-TE inh: -9; SUMO Mot1 rescue: 607*; Calb FLC: -3; ATG4B inhibitor: 3; Mot1 SUMO dose: 0

What do the screens show for `CCCCn1c(SCC(=O)c2c(N)n(C3CC3)c(=O)[nH]c2=O)nc2cc(S(N)(=O)=O)ccc21`?
NadD inh: 2; FAS-TE inh: -1; ATG4B inhibitor: -16

How did CCN=c1scc(C)n1/N=C/c1cc(Br)c(O)c(Br)c1 do in these assays?
NadD inh: 7; FAS-TE inh: 7; SUMO Mot1 rescue: 7; Calb FLC: 44; ATG4B inhibitor: 22

What do the screens show for `CC(OC(=O)/C=C/c1ccco1)C(=O)Nc1cccc([N+](=O)[O-])c1` (configuration not stated)?
NadD inh: -5; FAS-TE inh: 38; SUMO Mot1 rescue: -8; Calb FLC: -30; ATG4B inhibitor: -4

What do the screens show for `CCS(=O)(=O)N1CCCC(C(=O)NCc2cccnc2)C1` (configuration not stated)?
NadD inh: -1; FAS-TE inh: -4; SUMO Mot1 rescue: 362*; Calb FLC: 2; ATG4B inhibitor: -8; Mot1 SUMO dose: 0

What do the screens show for `Cc1cc2c3c(c1)C1(SCC(=O)N1c1ccc(F)cc1)C(=O)N3C(C)(C)CC2C` (configuration not stated)?
NadD inh: -5; FAS-TE inh: -87; SUMO Mot1 rescue: 423*; Calb FLC: 4; ATG4B inhibitor: -8; Mot1 SUMO dose: -1

What do the screens show for `Cc1ccc(C(=O)NCCN2CCOCC2)cc1`?
NadD inh: -7; FAS-TE inh: -10; SUMO Mot1 rescue: -14; Calb FLC: -2; ATG4B inhibitor: -3

Results for O=S1(=O)C=C(Sc2nnc(-c3ccccc3)o2)c2ccccc21 ?
NadD inh: -6; FAS-TE inh: 20; SUMO Mot1 rescue: 917*; Calb FLC: 36; ATG4B inhibitor: -4; Mot1 SUMO dose: -2
